Source: PubChem (National Center for Advancing Translational Sciences (NCATS))
Shown are actives, neighbours in structure and some others; about 19% of the full set was active somewhere.
HT1080NT lethal: qHTS for induction of synthetic lethality in tumor cells producing 2HG: qHTS for the HT-1080-NT fibrosarcoma cell line | Potency, µM (doses to about 46.1 µM), without a hit: at the top dose activity, negative = less viability, actives largely listed as cytotoxic | HT-1080-NT fibrosarcoma viability, CellTiter-Glo ATP luminescence, 48 h | AID 686970, 2013 | 360,000 compounds, 1.6% hits;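 note: NT is the 2HG producing partner of a matched IDH1 knockdown line; potency is the fitted concentration of half-maximal effect; 0% = DMSO-treated cells and -100% = media-only wells without cells; nearly all actives have a fitted effect of over 55% in size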
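Fibrosarcoma NT cells, 750 per well in 5% FBS RPMI, were exposed to compound for 48 hours. Viability: CellTiter-Glo luminescence.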
IL-1B inflam inh: qHTS for Inhibitors of Inflammasome Signaling: IL-1-beta AlphaLISA Primary Screen | THP-1 LPS/ATP IL-1B secretion, AlphaLISA, 16 h; active compounds read low | AID 743279, 2014 | activity change, % at 57.5 µM | 360,000 compounds, 4.7% hits; in the data active = activity change below about -50%; inconclusive = mostly about -30% to -49%
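Secreted IL-1B measured by AlphaLISA bead assay after 16 h compound exposure of THP-1 cells; compounds (final up to 57.5 uM) added 1 h before LPS (250 ng/mL) and ATP (1.25 mM) stimulation; lower signal means less secretion.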
TDP1 cell CPT: qHTS for Inhibitors of human tyrosyl-DNA phosphodiesterase 1 (TDP1): qHTS in cells in presence of CPT. chicken DT40 Tdp1-/-;hTDP1 cells + 20 nM CPT, ATP luminescence, 48 h. Potency, µM (top dose mostly 46.2 µM), inactives show at the top dose activity change, negative = growth inhibition, most hits filed as inhibitors. 420,000 compounds, 12% hits. AID 686979, 2013; note: potency is the fitted concentration of half-maximal effect; nearly all actives have a fitted effect of over 55% in size
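Cell growth measured by CellTiter-Glo luminescence after a minimum 48 h, 37 C compound exposure with 20 nM CPT in Tdp1-knockout DT40 cells stably expressing hTDP1, seeded 400/well; qHTS titration format.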
HT1080 IDH1KD tx: qHTS for induction of synthetic lethality in tumor cells producing 2HG: qHTS for the HT-1080-IDH1KD cell line; HT-1080 IDH1 knockdown viability, ATP luminescence, 48 h; Potency, µM (doses to about 46.1 µM), for the others: at the highest dose activity, negative = toxicity, hits mostly cytotoxic; 360,000 compounds, 2% hits;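 note: potency is the fitted concentration of half-maximal effect; 0% = DMSO wells and -100% = cell-free medium wells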
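Knockdown cells (IDH1KD HT-1080) received compounds 2 h after plating at 750 cells/well and were kept 48 h at 37 °C in 5% FBS RPMI. A CellTiter-Glo luminescence read gave % activity for curve fitting.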
TDP1 cell noCPT: qHTS for Inhibitors of human tyrosyl-DNA phosphodiesterase 1 (TDP1): qHTS in cells in absence of CPT; DT40 Tdp1-/- hTDP1 cells, no CPT, ATP luminescence, 48 h; Potency, µM (top dose mostly 46.2 µM), for inactives: at the top dose activity change, negative = growth inhibition, usual class: inhibitors; 420,000 compounds, 15% hits; AID 686978, 2013; note: potency is the fitted concentration of half-maximal effect; nearly all actives have a fitted effect of over 55% in size
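Growth of hTDP1-complemented DT40 Tdp1-knockout cells is measured by ATP luminescence after at least 48 hr compound exposure at 37 °C, with DMSO substituting for the 20 nM CPT used in the parallel screen.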
Starred values were filed as active, the others as inactive; ? = inconclusive; · = not tested or not shown; ! = not active in a repeat; [ ] = another dose, or the depositor's remark. Unless noted, calls come from the whole dose curve; as a rule, active = well fitted curve in the direction sought with a large enough effect; inconclusive = small, poorly fitted or top-dose-only effect, or another doubt; inactive = no such curve, though single readings can be large; an effect the other way counts as inactive or inconclusive. Unless noted, % is set by controls: 0 for no effect and ±100 for the full control effect.

SMILES | HT1080NT lethal | IL-1B inflam inh | TDP1 cell CPT | HT1080 IDH1KD tx | TDP1 cell noCPT
O=c1c2sccc2nc(SCc2ccc([N+](=O)[O-])cc2)n1Cc1ccccn1 | -14.0% | ? | ? | -11.2% | 16.4µM*
CCC(C)NC(=O)CC(NS(=O)(=O)c1ccc(NC(C)=O)cc1)C(C)C (stereo unspecified) | 24.6% | 11.8 | -5.1% | 9.3% | 7.8%
COc1cc2c(cc1NC(=O)C(F)(F)F)-c1ccc(NC(=O)C(F)(F)F)cc1C2 | 0.8% | 1.8 | -17.8% | 19.9% | -15.8%
COc1cccc(CC2(CO)CCCN(Cc3ccc(CN4CCCCC4)s3)C2)c1 (stereo unspecified) | -20.9% | -11.4 | 20.6µM* | -8.8% | ?
C=CCn1c(-c2ccccc2)nc(=S)c2c1CCCC2 | 14.6% | -14.6 | ? | 11.7% | 23.1µM*
COc1ccc(C(=O)c2ccc(Cl)c([N+](=O)[O-])c2)cc1 | ? | -101.3* | 0.82µM* | 5.8µM* | 0.731µM*
Clc1cccc(CNc2ccn3nc(-c4ccccc4)cc3n2)c1 | ? | -6.3 | 23.1µM* | -26.7% | 20.6µM*
CC(/C=C/c1ccco1)=N/NC(=O)Cc1cccs1 | -0.2% | -7.6 | 7.08µM* | 5.4% | 3.98µM*
CC(C)c1ccc(NC(=O)CN2C(=O)CSc3ccc(S(=O)(=O)N4CCCC4)cc32)cc1 | · | · | 16.4µM* | · | 16.4µM*
O=C(OCC(=O)N1CCN(c2ccccc2)CC1)c1ncc(Cl)c(Cl)c1Cl | 16.6% | -17.4 | -7.7% | 20.4% | -12.2%
O=[N+]([O-])c1ccc(N2CCNCC2)cc1Sc1nc2ccccc2[nH]1 | -25.9% | -13.2 | ? | ? | 23.1µM*
C=CCn1c(SCC(=O)NC2CCCc3ccccc32)nnc1-c1ccncc1 (stereo unspecified) | 13.7% | 8.9 | ? | 6.8% | ?
C[C@@H]1C(c2ccccc2)=NN(c2ccccc2)[C@H]1C(=O)N1CCOC1=O | -20.9% | -19.3 | ? | ? | ?
O=C(O)c1ccc(Br)cn1 | 6.6% | 27.4 | -5.9% | 22.4% | -13.8%
O=C(Nc1ccc(NC(=O)c2ccco2)nc1)c1ccco1 | -25.5% | -7.0 | -1.6% | -11.8% | -19.1%
O=C(Nc1nnc(COc2ccc(Cl)cc2)s1)c1ccc([N+](=O)[O-])cc1 | 16.3% | 3.0 | -2.7% | 20.8% | -3.9%
O=C(c1ccco1)N1CCN(c2ccc([N+](=O)[O-])c(N3CCOCC3)c2)CC1 | 0.1% | 14.4 | -2.7% | -1.5% | -22.1%
Cc1cc2ccccn2c1C(=O)c1ccc([N+](=O)[O-])o1 | ? | -99.1* | 23.1µM* | 16.4µM* | 18.4µM*
O=C(CCl)NCCN1C(=O)S/C(=C\c2cccnc2)C1=O | ? | -70.4* | ? | ? | ?
CC12CCC(=O)N1C(C(=O)OCC(=O)Nc1ccc(C(F)(F)F)cc1)CS2 (stereo unspecified) | 1.3%[9.24 µM] | 24.2 | -17.5% | -1.0% | -6.3%
O=C(NCCCN1CCOCC1)c1ccc2nc(Cc3ccccc3F)oc2c1 | 12.7% | 0.0 | 9.8% | 11.2% | 1.7%
CCN(c1ccccc1)S(=O)(=O)c1ccc(C(=O)Oc2ccc(C(C)=O)cc2)cc1 | -2.2% | 17.7 | -13.5% | 3.4% | -4.9%
O=C(OCC(=O)c1ccccc1Cl)C1=NN(c2ccccc2)C(=O)CC1 | 5.0% | -4.1 | 7.4% | 16.3% | 9.3%
COc1ccc(NC(=S)NNC(=O)c2ccco2)c(OC)c1 | 0.1% | -6.7 | 5.1% | 3.8% | 10.8%
Cc1ccc(C)c(NC(=O)c2nnn(Cc3ccc(F)cc3Cl)c2N)c1 | · | · | 14.6µM* | · | 6.51µM*
SMILES | HT1080NT lethal | IL-1B inflam inh | TDP1 cell CPT | HT1080 IDH1KD tx | TDP1 cell noCPT
OC[C@H]1O[C@@H](O[C@H]2[C@H](O)[C@@H](O)[C@H](O)O[C@@H]2CO)[C@H](O)[C@@H](O)[C@@H]1O | · | · | 18.5% | · | -13.3%
COC(=O)C1CCN(C(=O)COC(=O)CC(NC(N)=O)c2ccc(Cl)cc2)CC1 (stereo unspecified) | -6.4% | 23.7 | 0.2% | -5.1% | -15.5%
COc1ccccc1/C=C/CN1CCCC(CO)(Cc2cccc(Cl)c2)C1 (stereo unspecified) | 25.9µM* | -69.6* | ? | 16.4µM* | 23.1µM*
Cc1ccc(N2CC(NC(=O)c3ccco3)CC2=O)cc1 (stereo unspecified) | · | · | -3.8% | · | -0.5%
C=CCCC(=O)N1C[C@H]2CON(C)[C@H]2C[C@H]1c1ccc(Br)cc1 | 5.5% | 15.3 | 12.0% | -0.6% | -0.4%
CC(=O)Nc1ccc(NC(=O)c2c(C)nn(Cc3ccccc3)c2Cl)cc1 | 3.9% | -6.1 | 13µM* | 21.7% | 1.16µM*
COc1cccc(CNc2nc3cc(-c4ccc(F)cc4)sc3c(=O)n2C)c1OC | -12.8% | -15.6 | 25.9µM* | ? | 16.4µM*
Oc1ccc(C[C@@H]2CNCCN2CCC23CC4CC(CC(C4)C2)C3)cc1 | ? | -10.8 | 16.4µM* | 23.1µM* | 13µM*
O=c1cc(SCc2ccccc2)nc[nH]1 | 1.3% | -80.2* | -10.8% | -4.8% | -14.5%
CCCCn1c(N)c(N(CC(C)C)C(=O)c2ccc(N3C(=O)CCC3=O)cc2)c(=O)[nH]c1=O | 9.7% | -3.4 | 1.6% | 29.6% | 7.8%
Cc1cc(N2CCCCC2C)nc(-c2ccccc2O)n1 (stereo unspecified) | 16.1% | -9.9 | 23.1µM* | -0.8% | 20.6µM*
COc1ccc(-n2c(COc3ccc(C)cc3)nnc2SCc2ccc(C#N)cc2)cc1 | -14.0% | -5.7 | ? | ? | ?
Cn1cc(CNCc2ccc(OC(F)(F)F)cc2)c(-c2ccc3c(c2)OCCO3)n1 | 20.6µM* | -24.9 | 7.31µM* | -5.9% | 2.59µM*
CCN(CC)c1ccc(C(=O)NCc2nc3cccnc3n2Cc2ccc(C)cc2)cc1 | · | · | 18.4µM* | · | 14.6µM*
CC1=C(C(=O)OC2CCCC2)C(c2c(Cl)cccc2Cl)CC(=O)N1 (stereo unspecified) | · | · | ? | · | 25.9µM*
